Test results published in PMC4336329 (PLoS ONE, 2015).
About 14,000 (4.5%) of roughly 310,000 compounds showed an effect of 50% or more. The effect is printed as a negative number. Only a selection was taken, and strong results are over-represented in it overall.

molecular target: human ether-à-go-go-related gene (hERG) potassium channel (human, UniProt Q12809); experiment: primary screen, population patch clamp on CHO cells stably expressing hERG; higher = less effect of the substance
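Also: peak tail current of the secondary pulse compared with the same well before compound.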

human ether-à-go-go-related gene (hERG) potassium channel, sequence (Q12809 whole entry, looked up): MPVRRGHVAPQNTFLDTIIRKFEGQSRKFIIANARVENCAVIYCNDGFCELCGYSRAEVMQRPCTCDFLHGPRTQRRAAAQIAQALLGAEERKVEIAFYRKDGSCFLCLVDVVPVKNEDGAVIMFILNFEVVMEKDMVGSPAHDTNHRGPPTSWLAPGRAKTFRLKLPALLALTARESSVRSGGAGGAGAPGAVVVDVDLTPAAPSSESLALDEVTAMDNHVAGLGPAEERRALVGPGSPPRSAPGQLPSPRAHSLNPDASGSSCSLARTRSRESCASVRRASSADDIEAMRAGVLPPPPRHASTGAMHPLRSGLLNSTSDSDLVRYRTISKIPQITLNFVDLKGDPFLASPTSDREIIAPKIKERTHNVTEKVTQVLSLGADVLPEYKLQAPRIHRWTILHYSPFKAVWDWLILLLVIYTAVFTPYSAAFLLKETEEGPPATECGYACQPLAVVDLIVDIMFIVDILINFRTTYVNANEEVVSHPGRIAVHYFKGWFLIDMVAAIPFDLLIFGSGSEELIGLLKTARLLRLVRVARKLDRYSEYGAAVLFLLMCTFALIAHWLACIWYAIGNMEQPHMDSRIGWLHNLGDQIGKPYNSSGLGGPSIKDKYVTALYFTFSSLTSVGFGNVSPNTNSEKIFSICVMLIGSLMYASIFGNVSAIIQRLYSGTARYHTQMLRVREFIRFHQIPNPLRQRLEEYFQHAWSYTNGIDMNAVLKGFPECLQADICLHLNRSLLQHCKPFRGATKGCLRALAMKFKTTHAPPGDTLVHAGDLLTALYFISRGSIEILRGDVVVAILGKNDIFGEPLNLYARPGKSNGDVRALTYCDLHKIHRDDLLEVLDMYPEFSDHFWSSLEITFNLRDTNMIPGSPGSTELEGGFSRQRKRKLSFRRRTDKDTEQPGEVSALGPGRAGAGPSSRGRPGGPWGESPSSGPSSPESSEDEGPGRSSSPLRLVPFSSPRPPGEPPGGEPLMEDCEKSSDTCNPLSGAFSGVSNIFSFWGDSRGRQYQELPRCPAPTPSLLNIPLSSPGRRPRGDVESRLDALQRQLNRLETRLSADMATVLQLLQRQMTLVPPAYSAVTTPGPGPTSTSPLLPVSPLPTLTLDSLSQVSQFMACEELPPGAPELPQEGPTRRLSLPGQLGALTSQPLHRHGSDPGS

| SMILES | hERG current change (%, negative = inhibition) at 10uM [%] |
| --- | --- |
| CCN(CC)c1ccc(-n2c(C)cc(C=O)c2C)cc1 | 6.33 |
| CCN1/C(=C/c2cc[n+](C)cc2)C=Cc2cc(C)ccc21.[I-] | -72.2 |
| Cc1ccc(NC(=O)c2cccc(S(=O)(=O)N(C)C3CCCCC3)c2)nc1 | -34.7 |
| COCc1c(C(=O)N2CCN(Cc3ccc(C#N)cc3)CC2)oc2ccccc12 | -70.2 |
| CCc1nnc(NC(=O)c2sc3nc4c(cc3c2N)CCCCCC4)s1 | 4.75 |
| Cc1cc(C)nc(SC2CCCCC2NS(=O)(=O)c2ccc(Cl)cc2)n1 (centres unmarked) | -14.7 |
| O=C(COc1ccc(/C=N/NC(=O)C(=O)N2CCCCC2)cc1)Nc1ccccc1Cl | 15.9 |
| COc1ccc(N(CC(=O)N2CCc3ccccc3C2)S(=O)(=O)c2ccccc2)cc1 | -32.1 |
| COc1ccc(N2CCN(C(=O)C(=O)c3cn(CC(=O)N4CCOCC4)c4ccccc34)CC2)cc1 | 2.05 |
| CS(=O)(=O)Nc1ccc(C(=O)CC(=O)Nc2ccc([N+](=O)[O-])cc2)cc1 | -60.7 |
| CCc1ccc2oc(-c3ccc(OC)cc3)cc(=[NH+]c3cccc(C(=O)O)c3)c2c1.F[B-](F)(F)F | 5 |
| Cn1c(-c2ccc(F)cc2)cnc1SCC(=O)N1CCCc2ccccc21 | -24.8 |
| Cc1ccc(Cl)cc1N1CCN(C(=S)NCc2ccco2)CC1 | 37.1 |
| COc1c(O)cccc1[C@@H](O)C1CCN(CCc2ccc(F)cc2)CC1 | -55.8 |
| Cc1ccc(S(=O)(=O)NCCC(=O)OCc2ccc([N+](=O)[O-])cc2)cc1C | -42.3 |
| CCOC(=O)c1c(-c2ccc(C)o2)csc1NC(=O)CSc1nnnn1-c1ccccc1 | -3.66 |
| CCOc1ccccc1NC(=O)CC1NCCNC1=O (centres unmarked) | -8.89 |
| Cc1ccsc1C(=O)C1CCCN(Cc2cc(C(C)C)n[nH]2)C1 (centres unmarked) | -43.9 |

| SMILES | hERG current change (%, negative = inhibition) at 10uM [%] |
| --- | --- |
| Cc1ccccc1C(=O)NC1CCN(Cc2nnnn2C(C)(C)C)CC1 | 17.7 |
| COc1ccccc1N1CCN(C2CCN(C(=O)c3ccc(F)cc3)CC2)CC1 | -61 |
| COc1ccc(/C=N\NC(=O)c2cc(O)c(O)c(O)c2)cc1CN1CCN(c2ccc(F)cc2)CC1 | 14.6 |
| O=C(C[n+]1cc(-c2ccc(F)cc2)n2c1CCC2)Nc1nc(-c2ccccc2)cs1.[Cl-] | -11.1 |
| CC(C)CNC(=O)CN(c1ccccc1)S(=O)(=O)c1ccccc1[N+](=O)[O-] | 2.38 |
| COc1ccc(-c2nc(CN3CCCCC3c3cccnc3)c(C)o2)c(F)c1 (centres unmarked) | -35.9 |
| Cc1cc(C)cc(OCC(=O)Nc2ccccc2N2CCCCC2)c1 | -0.491 |
| CC(=O)c1ccc(OCCCC(=O)Nc2cc(S(=O)(=O)N(C)C)ccc2C)cc1 | 0.514 |
| Cc1cccc(NC(=S)N2CCCC2)c1 | 11.1 |
| COC1CCCCC1NCCc1ccccc1.O=C(O)C(=O)O (centres unmarked) | -0.725 |
| Clc1ccc(OCCN2CCN(c3ncnc4sccc34)CC2)cc1 | -81.2 |
| NNC(=O)COc1ccc(F)cc1 | 9.33 |
| Cc1cc(C(=O)N2CCN(c3cc(Cl)ccc3C)CC2)on1 | -58.7 |
| O=C(COC(=O)CSc1ccc([N+](=O)[O-])cc1)NCC1CCCO1 (centres unmarked) | 12.3 |
| COc1cc(CNCc2ccccn2)ccc1OCC(=O)NC(C)(C)C.Cl | 0.777 |
| O=C(Nc1ccccc1)C12CC3CC(C1)CC(n1cnc([N+](=O)[O-])n1)(C3)C2 | -59.6 |
| Cc1ccc(NC(=O)CSc2nnc(-c3cccnc3)n2-c2ccc(C)cc2)cc1 | -21.4 |
